The source made the active and inactive calls.

A short description of assay [1]: small molecules captured by biotinylated probe aFSTL3 – biochemical, small-molecule microarray, fluorescence 635/667, stem cell growth factor project, primary screen (AID 1064).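 Note: measures binding of the biotinylated anti-FSTL3 antibody to printed compounds.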 To be noted: higher = more signal.
Assay [2] is described as follows: binders from COS7 lysate, DM2A8 probe, primary screen, torsin A project, cell lysate, small-molecule microarray, fluorescence 635/667 (AID 1065). As to conditions: higher = more signal, COS7 lysate expressing mutant human TOR1A.
Assay [3] can be described thus: small molecules captured by biotinylated probe aFGF2 – biochemical, small-molecule microarray, fluorescence 635/667, stem cell growth factor project, primary screen (AID 1067).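 Note: measures binding of biotinylated aFGF2 protein to printed compounds on slides; z-score merges feature fluorescence and signal-to-noise across triplicate slides.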 To be noted: higher = more signal.
A short description of assay [4]: small molecules captured by biotinylated probe aFGF10 – biochemical, small-molecule microarray, fluorescence 635/667, stem cell growth factor project, primary screen (AID 1071).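 Note: score merges 667 nm spot intensity and signal to noise from triplicate slides.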 As to conditions: higher = more signal.
Assay [5] concerns the target Neurogenic locus notch homolog protein 2 (Homo sapiens) (UniProt Q04721). Put plainly: small molecules binding Notch2 protein – biochemical, small-molecule microarray, 635 nm fluorescence, stem cell growth factors, primary screen (AID 1073). To be noted: higher = more signal.
Assay [6] concerns the target Pro-neuregulin-1, membrane-bound isoform (Homo sapiens) (UniProt Q02297). Put plainly: small molecules binding neuregulin-1 protein – biochemical, small-molecule microarray, fluorescence 635/667, psychiatric disease protein project, primary screen (AID 1075).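 Note: score combines 667 nm spot fluorescence with signal to noise.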 To be noted: NRG1 binding, 635 nm fluorescence, higher = more signal.
Assay [7] relates to Neuregulin-1 EGF-like domain. Put plainly: small molecules binding NRG1 EGF domain – biochemical, small-molecule microarray, 635 nm fluorescence, primary screen (AID 1081).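 Note: binding of the protein to compounds printed on small-molecule microarray slides.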 To be noted: higher = more signal.
Assay [8] can be described thus: FRG1 expression reporter modulators in myotubes – cell-based, C2C12 myotubes, firefly/Renilla luciferase, luminescence, FRG1 inhibition for FSHD, primary screen (AID 1084). To be noted: FRG1 promoter luciferase, higher = more signal, called active from +8 up or from −8 down.
Assay [9] is described as follows: small molecules captured by biotinylated probe aFST – biochemical, small-molecule microarray, fluorescence 635/667, stem cell growth factor project, primary screen (AID 1086).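 Note: score merges 667 nm fluorescence with signal-to-noise of each printed compound spot.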 To be noted: higher = more signal.
Assay [10] in a line: binders of probe aHhip on microarray, primary screen, stem cell growth factor project, biochemical, small-molecule microarray, fluorescence 635/667 (AID 1087).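 Note: score merges spot fluorescence at 667nm with spot signal to noise ratio.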 To be noted: higher = more signal.
Assay [11] deals with PRMT1 (protein arginine N-methyltransferase 1). Put plainly: small molecules binding arginine methyltransferase PRMT1 – biochemical, small-molecule microarray, 635 nm fluorescence, primary screen (AID 1088).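 Note: binding of Prmt1 protein to compounds spotted on small-molecule microarray slides.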 To be noted: higher = more signal.
Assay [12] is described as follows: growth effects on S. cerevisiae YJM789 – YJM789 clinical isolate, OD600, 24 h, basal, primary screen (AID 1089).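 Note: growth of clinical yeast isolate S. cerevisiae YJM 789 seeded 1000 cells per well; test concentration not given here.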 As to conditions: higher = more signal, called active from +8 up or from −8 down.
The nature of assay [13]: S. pombe growth modifiers, basal conditions – strain 972, OD600, 24 h, no modulator, primary screen (AID 1090).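 Note: basal condition with compound alone and no growth modifier present; test concentration not given here.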 To be noted: S. pombe 972 growth, higher = more signal, called active from +8 up or from −8 down.
Assay [14] is described as follows: budding yeast growth modifiers under rapamycin – strain BY4716, OD600, 96 h, primary screen (AID 1091). Note: test concentration not given here. To be noted: S. cerevisiae BY4716 + rapamycin, higher = more signal, called active from +8 up or from −8 down.
Assay [15] has as its target Torsin-1A-interacting protein 2 (Homo sapiens) (UniProt Q8NFQ8). Put plainly: small molecules binding lysate-expressed LULL1 – cell lysate, human LULL1 lysate, 635/667 nm fluorescence, primary screen (AID 1092).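 Note: score merges per-feature 667 nm fluorescence with signal-to-noise.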 As to conditions: small-molecule microarray, hLULL1 lysate binding, 635 nm fluorescence; higher = more signal.
Assay [16] can be described thus: optical density change of DRC41 E. coli – strain DRC41, OD650, 24 h, E. coli filamentation project, primary screen (AID 1093).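 Note: MC1000 strain lacking acrAB efflux and sulA so SOS filamentation is blocked; test concentration not given here.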 To be noted: E. coli DRC41 growth, higher = more signal, called active from +8 up or from −8 down.
The nature of assay [17]: probe aLefty2 binding to arrayed compounds – biochemical, biotinylated probe, 635/667 nm fluorescence, primary screen (AID 1094).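 Note: score merges spot fluorescence near 667 nm with spot signal-to-noise ratio.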 To be noted: small-molecule microarray, higher = more signal.
Assay [18] relates to Noggin (protein binding on small-molecule microarray). Put plainly: small molecules binding Noggin protein – biochemical, 635/667 nm fluorescence, primary screen (AID 1095).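 Note: score merges 667 nm feature fluorescence with signal to noise over triplicate slides.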 As to conditions: 635 nm fluorescence, higher = more signal.
The target of assay [19] is Neurogenic locus notch homolog protein 3 (Homo sapiens) (UniProt Q9UM47). The assay can be described thus: small molecules binding NOTCH3 protein – biochemical, 635/667 nm fluorescence, primary screen (AID 1096). As to conditions: small-molecule microarray, 635 nm fluorescence, higher = more signal.
Sequence of Neurogenic locus notch homolog protein 3 (Homo sapiens) (Q9UM47 whole entry, looked up): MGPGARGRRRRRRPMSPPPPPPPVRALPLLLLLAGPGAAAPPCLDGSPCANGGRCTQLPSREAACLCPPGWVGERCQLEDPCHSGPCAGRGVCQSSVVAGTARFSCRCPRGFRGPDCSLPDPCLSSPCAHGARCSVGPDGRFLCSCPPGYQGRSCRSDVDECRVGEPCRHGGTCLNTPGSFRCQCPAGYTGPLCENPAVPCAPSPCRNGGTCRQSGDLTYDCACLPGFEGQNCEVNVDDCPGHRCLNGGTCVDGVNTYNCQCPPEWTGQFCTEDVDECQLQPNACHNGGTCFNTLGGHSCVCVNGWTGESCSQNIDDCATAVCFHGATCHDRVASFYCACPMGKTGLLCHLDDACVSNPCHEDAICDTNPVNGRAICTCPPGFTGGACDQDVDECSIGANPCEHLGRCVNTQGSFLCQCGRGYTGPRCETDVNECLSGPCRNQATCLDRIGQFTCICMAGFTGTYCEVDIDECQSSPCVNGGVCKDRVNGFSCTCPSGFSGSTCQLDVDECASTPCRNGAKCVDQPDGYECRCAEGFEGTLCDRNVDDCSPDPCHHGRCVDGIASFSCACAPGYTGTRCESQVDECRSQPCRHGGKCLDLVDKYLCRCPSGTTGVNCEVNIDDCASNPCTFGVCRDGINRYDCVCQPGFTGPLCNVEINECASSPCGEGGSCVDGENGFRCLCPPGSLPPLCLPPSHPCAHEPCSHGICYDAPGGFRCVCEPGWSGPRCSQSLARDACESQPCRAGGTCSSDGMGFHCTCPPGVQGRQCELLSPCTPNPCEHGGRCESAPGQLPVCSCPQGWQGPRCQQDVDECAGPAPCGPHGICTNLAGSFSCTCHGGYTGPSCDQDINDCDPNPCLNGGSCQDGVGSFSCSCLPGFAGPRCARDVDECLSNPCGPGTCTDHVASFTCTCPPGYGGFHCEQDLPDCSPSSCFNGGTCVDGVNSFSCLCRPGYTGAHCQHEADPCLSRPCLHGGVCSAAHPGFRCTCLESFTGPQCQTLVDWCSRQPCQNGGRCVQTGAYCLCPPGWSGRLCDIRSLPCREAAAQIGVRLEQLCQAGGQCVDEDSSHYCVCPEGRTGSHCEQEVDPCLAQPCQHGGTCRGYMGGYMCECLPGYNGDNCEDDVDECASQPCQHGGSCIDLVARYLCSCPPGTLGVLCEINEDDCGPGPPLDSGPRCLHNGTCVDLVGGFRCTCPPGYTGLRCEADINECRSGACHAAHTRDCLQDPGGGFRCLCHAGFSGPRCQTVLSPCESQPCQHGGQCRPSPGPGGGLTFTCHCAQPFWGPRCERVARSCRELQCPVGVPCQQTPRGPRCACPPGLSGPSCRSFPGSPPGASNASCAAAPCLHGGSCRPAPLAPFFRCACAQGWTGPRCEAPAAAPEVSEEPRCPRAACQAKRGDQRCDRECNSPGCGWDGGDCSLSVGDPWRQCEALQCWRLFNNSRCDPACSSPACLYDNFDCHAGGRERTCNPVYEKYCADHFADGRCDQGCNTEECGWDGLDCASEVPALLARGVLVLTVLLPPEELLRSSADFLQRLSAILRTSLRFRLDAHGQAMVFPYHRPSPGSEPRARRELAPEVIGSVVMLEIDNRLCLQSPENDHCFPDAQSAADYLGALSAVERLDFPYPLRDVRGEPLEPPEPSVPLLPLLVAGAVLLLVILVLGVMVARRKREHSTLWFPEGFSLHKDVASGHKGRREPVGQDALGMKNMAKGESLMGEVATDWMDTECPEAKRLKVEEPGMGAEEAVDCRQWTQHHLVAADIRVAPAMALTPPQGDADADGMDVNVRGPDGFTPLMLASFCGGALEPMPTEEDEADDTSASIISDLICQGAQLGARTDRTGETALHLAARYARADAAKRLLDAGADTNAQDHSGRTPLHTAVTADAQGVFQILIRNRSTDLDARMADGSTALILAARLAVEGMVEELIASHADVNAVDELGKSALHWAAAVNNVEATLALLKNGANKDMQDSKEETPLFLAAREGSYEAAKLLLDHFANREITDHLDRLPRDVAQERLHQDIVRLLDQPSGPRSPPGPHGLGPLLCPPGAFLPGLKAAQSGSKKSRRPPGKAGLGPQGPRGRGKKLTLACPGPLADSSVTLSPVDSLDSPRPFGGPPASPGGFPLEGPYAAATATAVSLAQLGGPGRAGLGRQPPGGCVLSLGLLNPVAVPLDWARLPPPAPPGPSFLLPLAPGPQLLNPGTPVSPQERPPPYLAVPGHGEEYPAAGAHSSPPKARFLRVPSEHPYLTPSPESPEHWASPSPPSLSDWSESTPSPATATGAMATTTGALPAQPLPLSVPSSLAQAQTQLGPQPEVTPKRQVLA
Assay [20] can be described thus: probe aEGFR binding to arrayed compounds – biochemical, biotinylated probe, 635/667 nm fluorescence, primary screen (AID 1097).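 Note: probe is a biotinylated anti-EGFR antibody binding compounds printed on slides; score combines fluorescence near 667 nm and signal to noise of each spot.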 As to conditions: small-molecule microarray, higher = more signal.

Sequence of Pro-neuregulin-1, membrane-bound isoform (Homo sapiens) (Q02297 whole entry, looked up, the tested form may be a part, canonical isoform): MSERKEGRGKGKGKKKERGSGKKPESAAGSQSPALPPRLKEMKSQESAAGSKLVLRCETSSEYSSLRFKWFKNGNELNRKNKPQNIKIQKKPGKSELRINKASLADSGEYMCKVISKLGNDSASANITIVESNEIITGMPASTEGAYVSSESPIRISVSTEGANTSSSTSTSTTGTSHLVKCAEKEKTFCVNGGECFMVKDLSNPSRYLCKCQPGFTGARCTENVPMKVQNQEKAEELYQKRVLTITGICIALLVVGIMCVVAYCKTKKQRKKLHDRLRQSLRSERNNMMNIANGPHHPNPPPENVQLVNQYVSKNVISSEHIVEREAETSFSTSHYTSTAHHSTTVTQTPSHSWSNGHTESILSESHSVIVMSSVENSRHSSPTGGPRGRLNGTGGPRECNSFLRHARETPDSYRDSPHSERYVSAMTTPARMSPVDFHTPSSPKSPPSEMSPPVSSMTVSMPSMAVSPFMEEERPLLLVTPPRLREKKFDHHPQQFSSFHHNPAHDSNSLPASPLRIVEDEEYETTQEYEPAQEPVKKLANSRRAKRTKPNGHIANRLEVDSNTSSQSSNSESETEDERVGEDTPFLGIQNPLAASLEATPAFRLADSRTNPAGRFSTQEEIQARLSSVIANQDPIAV
Sequence of Torsin-1A-interacting protein 2 (Homo sapiens) (Q8NFQ8 whole entry, looked up): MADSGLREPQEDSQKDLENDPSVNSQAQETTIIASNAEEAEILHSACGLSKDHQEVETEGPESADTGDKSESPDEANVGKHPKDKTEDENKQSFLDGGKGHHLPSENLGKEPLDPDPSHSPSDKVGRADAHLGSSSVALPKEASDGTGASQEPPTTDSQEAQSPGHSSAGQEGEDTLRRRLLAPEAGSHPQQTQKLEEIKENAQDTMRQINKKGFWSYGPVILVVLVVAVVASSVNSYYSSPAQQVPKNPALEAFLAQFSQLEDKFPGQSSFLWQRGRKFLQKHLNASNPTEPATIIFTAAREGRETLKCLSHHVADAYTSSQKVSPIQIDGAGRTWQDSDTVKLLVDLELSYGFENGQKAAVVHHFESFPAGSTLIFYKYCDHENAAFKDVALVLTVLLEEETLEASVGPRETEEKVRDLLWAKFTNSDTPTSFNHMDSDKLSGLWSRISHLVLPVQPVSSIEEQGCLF

For the compound `CC(C)(C)N1C(=O)[C@H]2[C@H]3[C@H](O)[C@H](O)CC(=O)[C@@H]3CC[C@H]2C1=O`, the composite z-score in assay [1] was 1.64; in assay [2] it was 0.0227; in [3], -0.156; in [4] it was 0.673; in [5], 0.259; in assay [6], -0.404. Further, the composite z-score is 0.304 in [7]; 0.723 in assay [9]; -0.0645 in assay [10]; 0.33 in [11]; -0.26 in assay [15]; -0.204 in assay [17]. In addition, the composite z-score is 0.562 in [18], 0.373 in [19] and -0.147 in assay [20]. For the same compound, the z-score was -0.255 (inactive) in assay [8]; -0.128 (inactive) in [12]; -0.509 (inactive) in assay [13]; -0.0675 (inactive) in [14]; -0.561 (inactive) in [16].
For the compound `O=C1C[C@@H](O)[C@@H](O)[C@@H]2[C@@H]3C(=O)N(Cc4ccc5c(c4)OCO5)C(=O)[C@@H]3CC[C@H]12`, the composite z-score in assay [1] was -0.296; in [2], 0.348; in assay [3], -0.0218; in assay [4], 0.477; in [5] it was 0.558; in [6], 0.229. Besides, the composite z-score was 0.29 in assay [7]; 0.078 in [9]; 0.0505 in [10]; 0.0008 in assay [11]; 0.443 in [15]; -0.136 in [17]. Further, the composite z-score was found to be 0.318 in assay [18], 0.406 in assay [19] and 0.0135 in assay [20]. Further, the z-score is 0.376 (inactive) in assay [8]; 0.264 (inactive) in assay [12]; -0.587 (inactive) in assay [13]; -0.511 (inactive) in assay [14]; 0.378 (inactive) in [16].
Take `COC(=O)CC=C[C@@H](C)[C@@H](C=NOCC[C@@H]1C=C[C@H](OC(C)=O)[C@@H](COC(C)=O)O1)NS(=O)(=O)c1ccc(C)cc1`: the composite z-score in [1] is -0.186; in assay [2], 1.86; in [3] it was -0.129; in assay [4], -0.371; in [5], -0.134; in assay [6] it was -0.512. In addition, the composite z-score in assay [7] is -0.123; in assay [9], 0.153; in assay [10], -0.0296; in assay [11] it was 0.477; in [15] it was -0.0098; in [17], 0.135. Besides, the figures for the composite z-score in [18], in [19] and in [20] were 0.706, -0.213 and 0.0511, respectively. The z-score was 0.0469 (inactive) in assay [8]; 0.787 (inactive) in assay [12]; 0.466 (inactive) in [13]; -0.448 (inactive) in assay [14]; 0.545 (inactive) in assay [16].
For the compound `COC(=O)[C@@H]1CC[C@H](C)[C@@H](c2ccc(C)cc2)N1C(=O)c1ccc(C=NO[C@@H]2O[C@H](COC(C)=O)[C@@H](OC(C)=O)[C@H](OC(C)=O)[C@H]2OC(C)=O)cc1`, the composite z-score is -0.241 in [1]; 0.427 in [2]; -0.0985 in [3]; 0.514 in assay [4]; 0.527 in assay [5]; 0.0818 in assay [6]. Further, the composite z-score in assay [7] was 0.319; in assay [9] it was 0.337; in assay [10] it was 0.0749; in [11] it was 1.43; in [15], 0.475; in [17] it was -0.0873. The composite z-score in [18] was determined as 0.199; in assay [19], 0.864; in assay [20], 0.129. Also, the z-score in assay [8] is 0.861 (inactive); in [12], 1.26 (inactive); in assay [13], -0.631 (inactive); in assay [14] it was 0.876 (inactive); in [16], -1.3 (inactive).
In the case of `COc1ccc(O[C@@H]2[C@H](O)CO[C@@H]2C=Cc2ccccc2)cc1`, the composite z-score was -0.277 in assay [1]; 0.232 in [2]; -0.0482 in [3]; 0.336 in assay [4]; -0.0587 in assay [5]; 0.46 in [6]. In addition, the composite z-score is 0.102 in assay [7]; 0.0116 in [9]; 0.281 in assay [10]; 0.123 in assay [11]; 0.11 in [15]; -0.238 in [17]. Besides, the composite z-score is 0.135 in [18], 0.0877 in assay [19] and -0.163 in [20]. Also, the z-score is -0.136 (inactive) in assay [8]; -0.565 (inactive) in assay [12]; -1.51 (inactive) in assay [13]; 0.0945 (inactive) in assay [14]; 0.0038 (inactive) in assay [16].

Values taken from PubChem BioAssay.
